# In PubChem BioAssay (NCATS):
# Inconclusive results are not listed. The list shows a part of the results. Entries that show only a call come without a potency. The source made the active and inactive calls. Unless noted, the call rests on the fitted dose curve; in most records, active means well fitted curve in the direction sought with a large enough effect; inconclusive means small, poorly fitted or top-dose-only effect, or another doubt; inactive means no such curve, though single readings can be large; an effect the other way counts as inactive or inconclusive.
# Experiments:
# [1] = target: DNA polymerase eta (Homo sapiens) (UniProt Q9Y253); assay: qHTS for Inhibitors of Polymerase Eta: Confirmatory Assay for Cherry-picked Compounds (AID 720502); settings: Pol eta primer extension, TAMRA/BHQ fluorescence, 10 min; further: potency means the concentration at half of the fitted maximal effect
# Sequence of DNA polymerase eta (Homo sapiens) (Q9Y253 whole entry, looked up): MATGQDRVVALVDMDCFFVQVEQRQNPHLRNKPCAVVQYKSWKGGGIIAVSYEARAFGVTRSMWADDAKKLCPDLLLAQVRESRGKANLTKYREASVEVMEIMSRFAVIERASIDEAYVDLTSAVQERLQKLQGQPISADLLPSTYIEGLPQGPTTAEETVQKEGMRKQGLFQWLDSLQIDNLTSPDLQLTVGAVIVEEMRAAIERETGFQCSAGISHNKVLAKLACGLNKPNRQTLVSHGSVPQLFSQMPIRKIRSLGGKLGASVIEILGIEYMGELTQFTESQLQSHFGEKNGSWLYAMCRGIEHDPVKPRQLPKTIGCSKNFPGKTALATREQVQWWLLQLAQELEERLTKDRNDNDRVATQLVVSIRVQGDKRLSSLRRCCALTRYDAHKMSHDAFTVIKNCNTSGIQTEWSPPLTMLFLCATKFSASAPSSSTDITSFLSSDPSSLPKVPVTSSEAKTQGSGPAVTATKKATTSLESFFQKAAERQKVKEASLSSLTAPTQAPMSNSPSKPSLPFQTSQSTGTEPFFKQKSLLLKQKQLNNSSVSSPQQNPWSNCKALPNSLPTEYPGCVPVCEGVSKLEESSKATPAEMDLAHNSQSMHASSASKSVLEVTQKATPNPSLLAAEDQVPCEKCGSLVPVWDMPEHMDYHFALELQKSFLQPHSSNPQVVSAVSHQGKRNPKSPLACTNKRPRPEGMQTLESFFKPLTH
# Summary of the method: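 The reaction starts with 50 nM final labeled DNA substrate added to Pol eta (10 nM) that had sat with compound for 15 min. TAMRA emission at 598 nm is read at 0 and 10 min.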
# [2] = target: DNA dC->dU-editing enzyme APOBEC-3G (Homo sapiens) (UniProt Q9HC16); assay: qHTS for inhibitors of Vif-A3G interactions: Validation (AID 588379); settings: Vif-A3G protein interaction assay; series mostly up to 46.1 µM
# Sequence of DNA dC->dU-editing enzyme APOBEC-3G (Homo sapiens) (Q9HC16 whole entry, looked up): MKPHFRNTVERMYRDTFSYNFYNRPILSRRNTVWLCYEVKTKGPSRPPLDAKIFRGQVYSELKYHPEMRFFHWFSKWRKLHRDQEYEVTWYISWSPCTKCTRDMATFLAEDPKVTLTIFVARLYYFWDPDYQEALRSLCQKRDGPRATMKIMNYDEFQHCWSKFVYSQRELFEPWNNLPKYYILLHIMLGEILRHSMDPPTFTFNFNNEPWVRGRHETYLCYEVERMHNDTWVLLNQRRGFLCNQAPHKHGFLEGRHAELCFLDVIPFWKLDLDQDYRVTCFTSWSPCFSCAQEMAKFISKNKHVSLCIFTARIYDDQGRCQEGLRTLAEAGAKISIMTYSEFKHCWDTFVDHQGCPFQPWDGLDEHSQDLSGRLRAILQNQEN
# Summary of the method: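 HeLa cells stably expressing Vif and A3G-eYFP, 700 cells/well, incubated overnight at 37 deg C, then exposed to compound overnight at 37 deg C. Inhibition of Vif-mediated degradation read as increased yellow fluorescence (Ex 488/Em 500-530) by laser-scanning cytometry.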
# ATS189 = assay: qHTS profiling for inhibitors of Plasmodium falciparum proliferation (AID 504749); further: nearly all actives have a fitted effect of over 60% in size; settings: P. falciparum in erythrocytes, SYBR Green DNA, 72 h; series mostly up to 28.7 µM
# Summary of the method: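 P. falciparum-infected erythrocytes (0.3% parasitemia, 2.5% hematocrit final) were exposed to compounds for 72 h at 37 C in 5% CO2, then lysed with SYBR Green buffer overnight at room temperature; parasite DNA fluorescence was normalized to artemisinin and DMSO controls.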
# [3] = S16 Schwann cell viability assay (CellTiter-Glo assay) (AID 624031); settings: S16 rat Schwann cells viability, 24 h; series mostly up to 57.5 µM;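 further: native untransfected S16 rat Schwann cells; cellular ATP luminescence as a viability measure; nearly all actives have a fitted effect of over 70% in size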
# Summary of the method: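 Parental S16 cells, 24 h compound, 37 °C. ATP-luminescence viability; DMSO = 0% activity, empty wells as reference; curves classified by fit quality and efficacy.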
# [4] = S16 Schwann cell PMP22 intronic element firefly luciferase assay (AID 624032); settings: S16 rat Schwann cells, PMP22 element FLuc, 24 h; series mostly up to 57.5 µM; further: nearly all actives have a fitted effect of over 30% in size
# Summary of the method: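 Rat S16 Schwann cells stably carrying a PMP22 intronic element-driven Fluc reporter were seeded overnight, then exposed to compounds for 24 h at 37 °C. Luminescence was normalized to PTC124 (positive control) and DMSO (0% activity).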
# [5] = target: Tyrosyl-DNA phosphodiesterase 1 (Homo sapiens) (UniProt Q9NUW8); assay: Confirmation Assay for Inhibitors of Tyrosyl-DNA Phosphodiesterase (TDP1) (AID 489007); settings: recombinant human TDP1 enzymatic activity, dose-response; further: potency means the concentration at half of the fitted maximal effect; nearly all actives have a fitted effect of over 40% in size
# Sequence of Tyrosyl-DNA phosphodiesterase 1 (Homo sapiens) (Q9NUW8 whole entry, looked up): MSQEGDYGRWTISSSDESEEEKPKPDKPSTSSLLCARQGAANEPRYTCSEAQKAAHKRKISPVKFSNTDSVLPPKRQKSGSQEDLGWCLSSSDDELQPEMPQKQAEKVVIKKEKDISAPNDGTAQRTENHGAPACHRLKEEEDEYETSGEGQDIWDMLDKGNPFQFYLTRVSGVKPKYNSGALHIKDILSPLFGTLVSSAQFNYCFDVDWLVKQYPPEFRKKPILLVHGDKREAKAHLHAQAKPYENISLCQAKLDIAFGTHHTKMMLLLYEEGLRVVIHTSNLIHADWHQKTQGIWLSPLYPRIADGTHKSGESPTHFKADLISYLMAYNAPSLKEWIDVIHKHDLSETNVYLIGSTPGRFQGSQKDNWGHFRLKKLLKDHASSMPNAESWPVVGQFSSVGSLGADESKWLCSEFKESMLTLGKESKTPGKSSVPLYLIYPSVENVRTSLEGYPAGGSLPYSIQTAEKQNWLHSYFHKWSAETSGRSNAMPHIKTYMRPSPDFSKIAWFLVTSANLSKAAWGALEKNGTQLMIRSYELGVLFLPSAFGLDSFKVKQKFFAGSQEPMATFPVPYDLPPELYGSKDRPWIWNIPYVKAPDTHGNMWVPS
# Summary of the method: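 Confirmation of primary-screen follow-ups in a qHTS format. Substrate cleavage by Tdp1 (1 nM) of a 3'-phosphotyrosine-FITC, 5'-biotin oligo (15 nM) was monitored as decreased AlphaScreen signal after a 5 min room-temperature reaction.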
# [6] = qHTS Assay for Identification of Small Molecule Agonists for Thrombopoietin (TPO) Signaling Pathway (AID 917); settings: TPO signaling pathway reporter cells, agonist qHTS, stimulated with TPO at its EC50; series mostly up to 38.5 µM
# Summary of the method: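 Murine Ba/F3 cells stably expressing human TPO receptor and a Glycoprotein IIb promoter–luciferase reporter were IL-3-starved overnight, then treated with compounds plus TPO (26 pM final, its EC50) for 24 hrs at 37 C; luminescence was read.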
# [7] = target: Muscarinic acetylcholine receptor M1 (Rattus norvegicus) (UniProt P08482); assay: qHTS Assay for Antagonists of Acetylcholine Muscarinic M1 Receptor: Measurement of IP-One Response (AID 944); settings: CHO-M1 cells, IP-One HTRF, antagonist mode; series mostly up to 46.1 µM; further: nearly all actives have a fitted effect of over 75% in size
# Sequence of Muscarinic acetylcholine receptor M1 (Rattus norvegicus) (P08482 whole entry, looked up): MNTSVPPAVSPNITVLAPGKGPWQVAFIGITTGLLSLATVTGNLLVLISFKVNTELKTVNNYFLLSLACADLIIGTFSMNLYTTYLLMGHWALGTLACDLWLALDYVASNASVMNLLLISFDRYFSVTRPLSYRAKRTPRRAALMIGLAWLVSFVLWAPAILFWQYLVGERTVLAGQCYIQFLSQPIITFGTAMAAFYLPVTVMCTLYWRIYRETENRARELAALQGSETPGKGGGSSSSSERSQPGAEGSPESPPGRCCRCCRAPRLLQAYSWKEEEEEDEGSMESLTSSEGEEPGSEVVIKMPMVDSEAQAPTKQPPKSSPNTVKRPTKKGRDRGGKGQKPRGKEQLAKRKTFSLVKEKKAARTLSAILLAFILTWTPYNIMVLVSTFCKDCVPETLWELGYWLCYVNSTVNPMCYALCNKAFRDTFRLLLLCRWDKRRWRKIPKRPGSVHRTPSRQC
# Summary of the method: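 Steps: plate transfected CHO-M1 cells overnight; add test compound, 10 min; add carbachol (200 nM, EC80) in stimulation buffer with LiCl; incubate 30 min; add labelled IP1 tracer and anti-IP1 antibody in lysis buffer; read HTRF after 10 min.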
# [8] = target: Pyruvate kinase PKM (Homo sapiens) (UniProt P14618); assay: qHTS Assay for Activators of Human Muscle Pyruvate Kinase (AID 954; active means well fitted curve in the direction sought with a large enough effect, not every such curve was filed as active); settings: purified human muscle pyruvate kinase, luciferase-coupled luminescence, 1 h; series mostly up to 57.5 µM
# Sequence of Pyruvate kinase PKM (Homo sapiens) (P14618 whole entry, looked up): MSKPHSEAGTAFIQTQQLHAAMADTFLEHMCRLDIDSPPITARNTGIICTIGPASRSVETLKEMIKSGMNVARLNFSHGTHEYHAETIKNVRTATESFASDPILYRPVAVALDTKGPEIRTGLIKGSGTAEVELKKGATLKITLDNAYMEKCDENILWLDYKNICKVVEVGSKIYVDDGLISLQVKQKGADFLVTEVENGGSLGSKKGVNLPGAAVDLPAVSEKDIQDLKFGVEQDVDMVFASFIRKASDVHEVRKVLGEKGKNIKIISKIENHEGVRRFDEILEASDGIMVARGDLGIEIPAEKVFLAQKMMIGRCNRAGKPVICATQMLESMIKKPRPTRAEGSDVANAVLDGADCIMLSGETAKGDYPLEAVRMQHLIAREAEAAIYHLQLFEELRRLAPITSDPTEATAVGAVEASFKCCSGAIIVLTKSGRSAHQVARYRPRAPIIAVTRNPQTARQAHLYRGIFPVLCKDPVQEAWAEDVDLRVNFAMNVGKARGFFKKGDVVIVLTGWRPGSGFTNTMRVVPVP
# Summary of the method: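 Purified human PKM2 (0.1 nM) with 0.5 mM PEP (Km) and 0.1 mM ADP in 50 mM imidazole pH 7.2, KCl, MgCl2, 1 h at room temperature; ATP formed read by coupled luciferase luminescence. Normalized to no-enzyme/110 uM thiadiazolimine inhibition; 0.3 nM enzyme column for activation.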
# [9] = target: Alpha-galactosidase A (Homo sapiens) (UniProt P06280); assay: Counterscreen for Glucocerebrosidase Inhibitors: qHTS Assay for Human alpha-Galactosidase at pH 4.5 (AID 992); settings: purified enzyme, fluorogenic substrate; series mostly up to 76.9 µM
# Sequence of Alpha-galactosidase A (Homo sapiens) (P06280 whole entry, looked up): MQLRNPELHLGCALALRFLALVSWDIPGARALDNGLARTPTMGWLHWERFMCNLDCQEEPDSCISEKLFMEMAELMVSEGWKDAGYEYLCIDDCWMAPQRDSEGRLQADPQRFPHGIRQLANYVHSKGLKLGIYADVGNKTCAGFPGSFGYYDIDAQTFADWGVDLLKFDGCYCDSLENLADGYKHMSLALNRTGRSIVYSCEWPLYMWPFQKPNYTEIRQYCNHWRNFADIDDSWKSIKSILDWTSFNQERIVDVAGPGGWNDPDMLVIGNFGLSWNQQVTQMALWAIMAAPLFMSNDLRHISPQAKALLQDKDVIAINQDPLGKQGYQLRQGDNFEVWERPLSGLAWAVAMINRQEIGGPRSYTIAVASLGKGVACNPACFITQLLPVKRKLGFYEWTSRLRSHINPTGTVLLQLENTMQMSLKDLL
# Summary of the method: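 Human enzyme (2 nM) with 80 uM 4-methylumbelliferyl alpha-D-galactopyranoside in 50 mM citric acid, 0.005% Tween-20, pH 4.5, 20 min at room temperature. Compounds 0.7 nM–77 uM; fluorescence Ex 365/Em 440 after pH 10 stop; AC50 from Hill fits.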
# [10] = target: alpha-glucosidase (Oryza sativa, rice) (UniProt Q653V4); assay: Counterscreen for Glucocerebrosidase Inhibitors: qHTS Assay for Rice alpha-Glucosidase at pH 5.0 (AID 997); settings: rice alpha-glucosidase enzyme activity; series mostly up to 76.9 µM
# Summary of the method: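 Rice alpha-glucosidase (4 nM final) with 400 uM 4-methylumbelliferyl-alpha-D-glucopyranoside in citrate buffer pH 5.0, 20 min at room temperature, stopped at pH 10; fluorescence 365/440 nm, compounds 0.7 nM–77 uM, AC50 from Hill fits.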
# [11] = Cytometric Cell-Based qHTS for Inhibitors of the mTORC1 Signaling Pathway in MEF (Tsc2-/-, p53-/-) Cells (AID 2660); settings: mTORC1 pathway cytometry; series mostly up to 38.3 µM;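 further: percent of cells above a phospho-rpS6 to PI ratio cutoff in each well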
# Summary of the method: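 Tsc2-/-, p53-/- MEFs (empty vector) exposed to compound 24 h at 37 C, fixed, stained with Alexa-488 anti-phospho-rpS6 Ser235/236 and propidium iodide. Acumen laser scanning; phospho-S6/PI ratio thresholded against 7.5 nM rapamycin, reported as % positive cells.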
# [12] = High Content Imaging Cell-Based qHTS for Inhibitors of the mTORC1 Signaling Pathway in MEF (Tsc2-/-, p53-/-) Cells (AID 2666); settings: at 38.3 µM (top of the series);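 further: percent of cells scored positive for phospho-rpS6 Ser235/236 immunostaining by imaging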
# Summary of the method: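 Read-out: % positive cells per well, with thresholds from highest- and lowest-signal wells, based on phospho-rpS6 (Ser235/236) intensity normalized to Hoechst nuclear stain. Cells: Tsc2-/-, p53-/- MEFs carrying empty vector; compound 24 hrs, 37 degree Celsius.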
# [13] = High Content Imaging Cell-Based qHTS for Inhibitors of the mTORC1 Signaling Pathway in MEF Cells (AID 2667); settings: series mostly up to 38.3 µM;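 further: Tsc2-/- p53-/- MEFs stably re-expressing wild-type Tsc2 exposed 24 h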
# Summary of the method: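 MEF (Tsc2-/-, p53-/-, WT Tsc2 re-expressed); cpd 24 h, 37 °C; PFA fix; Alexa-488 anti-p-rpS6 Ser235/236, PI, Hoechst; IN Cell imaging; Hoechst/Alexa-488 intensity ratio; % active cells, thresholds set from rapamycin and DMSO wells.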
# [14] = Cytometry Cell-Based qHTS for Inhibitors of the mTORC1 Signaling Pathway in MEF cells (AID 2668); settings: mTORC1 pathway readout; series mostly up to 38.3 µM;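 further: Tsc2-/- p53-/- mouse embryonic fibroblasts stably re-expressing wild-type Tsc2; percent cells positive for phospho-rpS6 Ser235/236 relative to propidium iodide stain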
# Summary of the method: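 WT MEFs (Tsc2-/-, p53-/- stably re-expressing WT Tsc2) in DMEM + 10% FBS received compounds 24 hrs after plating, for 24 hrs at 37 degree Celsius. Fixed cells stained with Alexa-488 anti-phospho-rpS6 Ser235/236 and propidium iodide; laser-scanning cytometry read-out.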
# [15] = target: Ubiquitin carboxyl-terminal hydrolase 2 (Homo sapiens) (UniProt O75604); assay: qHTS Validation Assay for Inhibitors of Ubiquitin-specific Protease USP2a Using CHOP2 as the Reporter (AID 463106); settings: USP2a cleavage of CHOP2 reporter, enzymatic; series mostly up to 38.3 µM
# Summary of the method: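 USP2 core (10nM final) was preincubated with compound for 30min at RT in 20mM Tris-HCl pH 8.0, 2mM CaCl2, 2mM beta-mercaptoethanol, 0.05% CHAPS. Ub-CHOP2 and reporter substrate (25nM each) were added, and fluorescence (Ex 485/Em 531nm) was read after 60min.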
# [16] = target: DNA polymerase iota (Homo sapiens) (UniProt Q9UNA4); assay: qHTS for Inhibitors of Polymerase Iota: Confirmatory Assay for Cherry-picked Compounds (AID 720496); settings: Pol iota primer extension, TAMRA/BHQ fluorescence; further: potency means the concentration at half of the fitted maximal effect
# Sequence of DNA polymerase iota (Homo sapiens) (Q9UNA4 whole entry, looked up): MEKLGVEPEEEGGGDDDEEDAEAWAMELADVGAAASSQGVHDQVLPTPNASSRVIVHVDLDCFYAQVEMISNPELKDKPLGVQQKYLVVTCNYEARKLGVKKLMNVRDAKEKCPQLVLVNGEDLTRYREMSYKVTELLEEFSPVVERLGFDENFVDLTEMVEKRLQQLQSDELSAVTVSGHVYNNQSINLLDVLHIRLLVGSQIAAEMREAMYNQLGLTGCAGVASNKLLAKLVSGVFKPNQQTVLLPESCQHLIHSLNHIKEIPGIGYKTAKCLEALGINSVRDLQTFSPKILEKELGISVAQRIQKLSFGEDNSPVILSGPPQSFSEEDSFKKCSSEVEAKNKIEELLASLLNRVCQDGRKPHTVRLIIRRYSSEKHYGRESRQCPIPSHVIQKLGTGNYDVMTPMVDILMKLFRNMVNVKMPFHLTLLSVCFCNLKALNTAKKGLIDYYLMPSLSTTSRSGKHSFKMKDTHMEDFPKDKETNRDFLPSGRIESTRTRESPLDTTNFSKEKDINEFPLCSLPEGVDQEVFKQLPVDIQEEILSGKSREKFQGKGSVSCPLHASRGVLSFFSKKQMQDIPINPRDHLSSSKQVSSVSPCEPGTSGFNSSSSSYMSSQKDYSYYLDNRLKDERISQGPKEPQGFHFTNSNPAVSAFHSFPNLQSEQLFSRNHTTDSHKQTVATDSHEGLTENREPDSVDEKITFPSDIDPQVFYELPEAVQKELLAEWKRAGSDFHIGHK
# Summary of the method: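 Human Pol iota (10 nM) was preincubated 15 min at room temperature with compound, then started with 50 nM TAMRA/BHQ-2 quenched primer-template substrate. Fluorescence (ex 525/em 598 nm) was read at 0 and 10 min.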
# [17] = Confirmation and Secondary Assay for Modulators of Hemoglobin Beta Chain Splicing at IVS2 654 locus (AID 910); settings: HeLa EGFP-654 splicing reporter, GFP fluorescence, 48 h; series mostly up to 38.3 µM;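 further: per-well total GFP intensity by laser scanning cytometry after 2-day treatment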
# Summary of the method: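 HeLa cells stably carrying EGFP interrupted by mutant beta-globin IVS2-654 intron (CMV-driven) were treated with compound for 2 days at 37C; corrected splicing was scored as total peak GFP intensity per well (488 nm excitation, 500-520 nm emission).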
# [18] = target: Luciferin 4-monooxygenase (Photinus pyralis) (UniProt P08659); assay: Biochemical firefly luciferase enzyme assay for NPC (AID 624030);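 further: purified P. pyralis luciferase at 10 nM with luciferin and ATP substrate; nearly all actives have a fitted effect of over 70% in size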; settings: purified P. pyralis luciferase, luminescence, 5 min; series mostly up to 58.6 µM
# Sequence of Luciferin 4-monooxygenase (Photinus pyralis) (P08659 whole entry, looked up): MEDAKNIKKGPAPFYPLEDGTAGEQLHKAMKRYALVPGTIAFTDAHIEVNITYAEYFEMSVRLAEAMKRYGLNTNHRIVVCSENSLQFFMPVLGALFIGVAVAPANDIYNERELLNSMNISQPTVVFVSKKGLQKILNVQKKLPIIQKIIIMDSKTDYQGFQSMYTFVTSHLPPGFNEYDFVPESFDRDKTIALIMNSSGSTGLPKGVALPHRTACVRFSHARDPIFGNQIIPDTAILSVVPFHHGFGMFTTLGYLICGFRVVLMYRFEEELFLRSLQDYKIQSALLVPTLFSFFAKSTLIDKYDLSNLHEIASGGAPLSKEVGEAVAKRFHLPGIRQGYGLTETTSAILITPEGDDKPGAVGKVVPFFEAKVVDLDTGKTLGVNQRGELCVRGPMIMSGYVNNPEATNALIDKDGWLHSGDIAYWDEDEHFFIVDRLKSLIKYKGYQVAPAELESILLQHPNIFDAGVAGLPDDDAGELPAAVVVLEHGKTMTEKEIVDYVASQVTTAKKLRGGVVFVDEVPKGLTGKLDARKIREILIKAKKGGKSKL
# Summary of the method: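 Counter-screen for direct inhibition of the luciferase enzyme by approved-drug library compounds, run at 10 nM enzyme in 50 mM Tris acetate (final). Luminescence was read within 5 min of enzyme-buffer addition and normalized to PTC124 versus DMSO (0%).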
# [19] = target: Cytochrome P450 2D6 (Homo sapiens) (UniProt P10635); assay: qHTS Assay for Inhibitors and Substrates of Cytochrome P450 2D6 (AID 891); settings: recombinant CYP2D6, luciferin-ME EGE luminescence; series mostly up to 11.4 µM; further: nearly all actives have a fitted effect of over 60% in size; further: potency means the concentration at half of the fitted maximal effect
# Sequence of Cytochrome P450 2D6 (Homo sapiens) (P10635 whole entry, looked up): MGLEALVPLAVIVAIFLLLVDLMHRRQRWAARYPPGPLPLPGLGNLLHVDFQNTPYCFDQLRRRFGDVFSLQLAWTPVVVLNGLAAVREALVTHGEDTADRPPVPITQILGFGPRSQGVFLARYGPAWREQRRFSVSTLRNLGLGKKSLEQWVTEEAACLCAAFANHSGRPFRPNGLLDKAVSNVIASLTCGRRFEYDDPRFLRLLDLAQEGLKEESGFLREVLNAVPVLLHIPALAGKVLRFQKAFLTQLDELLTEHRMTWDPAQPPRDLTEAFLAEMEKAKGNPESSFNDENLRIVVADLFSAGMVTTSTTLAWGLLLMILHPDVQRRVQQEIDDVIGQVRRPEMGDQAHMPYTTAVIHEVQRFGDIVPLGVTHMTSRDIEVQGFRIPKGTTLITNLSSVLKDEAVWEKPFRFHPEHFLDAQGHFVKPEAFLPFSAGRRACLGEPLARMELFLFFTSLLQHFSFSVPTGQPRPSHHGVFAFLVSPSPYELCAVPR
# Summary of the method: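 Human CYP2D6 (5 nM) with 30 uM Luciferin-ME EGE (at Km) in 100 mM KPO4, compound preincubated 10 min, then NADPH regeneration system for 60 min at room temperature. Luciferin read by luminescence; normalized to 1.43 uM quinidine.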
compound,measurement,setting,value
C=CCn1c(=S)[nH]c2scc(-c3ccco3)c2c1=O,Potency,[1],26.9 µM (active)
Cc1c(C(=O)O)c(O)cc2c1C(=O)c1c(O)c([C@H]3O[C@H](CO)[C@@H](O)[C@H](O)[C@H]3O)c(O)c(O)c1C2=O,outcome,[2],inactive
same,Potency,ATS189,inactive
C=CC(C)(O)CCCC(C)CCCC(C)CCCC(C)C (stereo not drawn),outcome,[2],inactive
C=C1CC[C@H](O)C/C1=C/C=C1\CCC[C@]2(C)[C@@H]([C@H](C)CCCC(C)C)CC[C@@H]12,Potency,[3],inactive
same,Potency,[4],inactive
Cc1cc(C)c2nc(-c3ccco3)cc(C(=O)O)c2c1,Potency,[5],15.8 µM (active)
Oc1cc2c(cc1O)[C@H]1c3ccc(O)c(O)c3OC[C@@]1(O)C2,outcome,[2],inactive
CC[C@@H](CO)Nc1nc(NCc2ccccc2)c2ncn(C(C)C)c2n1,outcome,[6],inactive
same,Potency,[7],inactive
same,outcome,[8],inactive
same,outcome,[9],inactive
same,Potency,[10],inactive
same,outcome,[11],inactive
same,outcome,[12],inactive
same,outcome,[13],inactive
same,outcome,[14],inactive
same,outcome,[15],inactive
N#Cc1ccccc1CN1C(=O)S/C(=C/c2cccn2-c2cccc(C(=O)O)c2)C1=O,Potency,[16],67 µM (active)
same,Potency,[1],60.1 µM (active)
O=C(NCc1ccccn1)c1ccc2nc(-c3ccco3)c(-c3ccco3)nc2c1,Potency,[5],10 µM (active)
COc1cc([C@H](Cc2ccccc2)NC(C)=O)oc(=O)c1,Potency,[16],37.7 µM (active)
same,Potency,[1],23.9 µM (active)
CN(C)Cc1ccccc1-c1ccc2ncnc(NC3CCNCC3)c2c1,outcome,[17],inactive
NS(=O)(=O)c1cc2c(cc1Cl)N[C@H](Cc1ccccc1)NS2(=O)=O,outcome,[18],inactive
same,Potency,[4],inactive
same,Potency,ATS189,inactive
COc1ccccc1-c1nc(NCc2ccccc2)c2ccccc2n1,Potency,[19],1.58 µM (active)
same,outcome,[17],inactive
C[C@]12CC[C@H]3c4ccc(O)cc4CC[C@@H]3[C@H]1CC[C@@H]2OC(=O)CCC1CCCC1,outcome,[18],inactive
CN(C)c1ccc(-c2cc(NCc3ccccc3)ncn2)cc1,outcome,[17],inactive
Cc1cn([C@H]2C[C@H](N=[N+]=[N-])[C@H](CO)O2)c(=O)[nH]c1=O,outcome,[6],inactive
same,outcome,[8],inactive
same,outcome,[9],inactive
same,Potency,[10],inactive
same,outcome,[18],inactive
same,Potency,[3],inactive
same,Potency,[4],inactive
same,Potency,ATS189,inactive
COc1ccc2cc1Oc1ccc(cc1)C[C@H]1c3cc(c(OC)cc3CCN1C)Oc1c(OC)c(OC)cc3c1[C@@H](C2)N(C)CC3,Potency,[19],inactive
O=C(O)[C@@H](S)[C@H](S)C(=O)O,outcome,[18],inactive
same,Potency,[3],inactive
CNc1ncncc1-c1ccc(C(=O)N(C)C)cc1,outcome,[17],inactive
